# Records with an inconclusive call do not appear. A call without a number means that no potency is given here. Active and inactive are the calls of the source. Unless noted, the call rests on the fitted dose curve; in most records, active means well fitted inhibition curve with a large enough effect; inconclusive means small, poorly fitted or top-dose-only effect; inactive means no such curve, though single readings can be large or run the other way.
# What was measured:
# [1] = qHTS assay to identify small molecules that stimulate interleukin-8 (IL-8) secretion (AID 651758; active means well fitted activation curve with a large enough effect in the signal ratio; the % refers to the signal ratio); settings: HTRF ratio (665/615); series mostly up to 92.2 µM
# Outline: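 Secreted IL-8 measured homogeneously by TR-FRET (two labelled anti-IL-8 antibodies, 1-3 h at room temperature) after a 16 h, 37 C compound treatment of THP-1 cells at 2000 cells/well.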
# [2] = target: Tyrosine-protein kinase Yes (Homo sapiens) (UniProt P07947); test: qHTS for small molecule inhibitors of Yes1 kinase: Primary Screen (AID 686947); settings: Yes1 kinase biochemical qHTS inhibition; series mostly up to 76.9 µM; further: nearly all actives have a fitted effect of over 60% in size
# Outline: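 In this qHTS format, inhibition is expressed relative to DMSO controls with enzyme (maximum) and without enzyme (minimum). The 60 min room-temperature reaction uses 0.1 mM ATP, with ADP detected by luminescence.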
# [3] = target: Nuclear receptor ROR-gamma (Homo sapiens) (UniProt P51449); test: qHTS assay for small molecule antagonists of the retinoid-related orphan receptor gamma (ROR-gamma) signaling pathway (AID 651802); settings: ROR-gamma antagonist cell reporter assay; series mostly up to 92.2 µM;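 further: CHO cells with doxycycline-induced ROR-gamma expression; luciferase reporter luminescence driven by ROR response element; nearly all actives have a fitted effect of over 60% in size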
# Outline: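 Luciferase read-out: ONE-Glo luminescence after 30 min at room temperature, following 16hr doxycycline induction at 37C, 5% CO2 of CHO cells with TET-inducible ROR and RORE-LUC reporter; decreased luminescence = reduced reporter activity.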
# Sequence of Tyrosine-protein kinase Yes (Homo sapiens) (P07947 whole entry, looked up): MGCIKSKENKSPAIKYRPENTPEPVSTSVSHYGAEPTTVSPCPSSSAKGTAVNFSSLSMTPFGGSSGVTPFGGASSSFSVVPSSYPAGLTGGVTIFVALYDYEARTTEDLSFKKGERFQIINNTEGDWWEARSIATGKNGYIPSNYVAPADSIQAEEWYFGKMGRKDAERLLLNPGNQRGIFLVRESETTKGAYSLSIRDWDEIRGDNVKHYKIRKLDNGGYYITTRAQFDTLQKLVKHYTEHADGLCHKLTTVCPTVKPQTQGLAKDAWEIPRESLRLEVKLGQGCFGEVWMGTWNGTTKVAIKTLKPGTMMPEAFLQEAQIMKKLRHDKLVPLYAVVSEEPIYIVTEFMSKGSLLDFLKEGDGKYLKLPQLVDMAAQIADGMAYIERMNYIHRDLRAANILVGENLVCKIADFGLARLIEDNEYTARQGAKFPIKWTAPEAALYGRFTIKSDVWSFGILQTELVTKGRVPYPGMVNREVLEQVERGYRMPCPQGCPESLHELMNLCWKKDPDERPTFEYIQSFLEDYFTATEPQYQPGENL
# Sequence of Nuclear receptor ROR-gamma (Homo sapiens) (P51449 whole entry, looked up): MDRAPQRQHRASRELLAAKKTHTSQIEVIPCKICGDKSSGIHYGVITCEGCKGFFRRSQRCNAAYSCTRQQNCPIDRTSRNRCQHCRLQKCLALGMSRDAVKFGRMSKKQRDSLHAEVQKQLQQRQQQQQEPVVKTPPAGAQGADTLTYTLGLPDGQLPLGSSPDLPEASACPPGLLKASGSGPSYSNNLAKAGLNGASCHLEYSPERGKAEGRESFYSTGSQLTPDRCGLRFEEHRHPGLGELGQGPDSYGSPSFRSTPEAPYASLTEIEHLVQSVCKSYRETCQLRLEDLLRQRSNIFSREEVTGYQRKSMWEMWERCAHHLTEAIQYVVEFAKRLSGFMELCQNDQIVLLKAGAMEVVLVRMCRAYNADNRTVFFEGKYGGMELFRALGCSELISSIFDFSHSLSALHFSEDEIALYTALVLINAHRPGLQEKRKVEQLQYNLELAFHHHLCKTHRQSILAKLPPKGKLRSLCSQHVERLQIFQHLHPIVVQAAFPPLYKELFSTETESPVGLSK
smiles,measurement,setting,value
O=c1c(-c2ccc(O)cc2)coc2cc(O)cc(O)c12,outcome,[1],inactive
COc1ccc2[nH]cc(CCNC(C)=O)c2c1,outcome,[1],inactive
Cc1ccc(-c2cc(C(F)(F)F)nn2-c2ccc(S(N)(=O)=O)cc2)cc1,Potency,[2],inactive
COc1ccc(CCN(C)CCCC(C#N)(c2ccc(OC)c(OC)c2)C(C)C)cc1OC (stereo not given),Potency,[2],inactive
Nc1c2c(nc3ccccc13)CCCC2,Potency,[3],inactive

# — PubChem BioAssay (NCATS)
